Bioassay records from PubChem.
Compounds with a hit are over-represented: about 2.2% of the library has one in this group of screens.
Efa HMGR inh = blocks class II HMG-CoA reductase of Enterococcus faecalis; inhibition, % at 10 µM; purified E. faecalis HMGR, NADPH absorbance 340 nm kinetic; AID 1066; 190,000 compounds, 0.41% hits;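 active means inhibition above a set limit, the median over all tested compounds plus 3 SD, cut at about 9.5% in these data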;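 further: enzyme runs in reverse so mevalonate oxidation gives rising NADPH absorbance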
Autophagy mod = autophagy modulation, high-content screen; MEF GFP-LC3 puncta imaging; test concentration mostly 10 µM; calls only at 10 µM (by protocol); 190,000 compounds, 0.98% hits;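 active means percentage of spot-positive cells more than 3 SD above its plate mean, without a fluorescence outlier flag or 80% toxicity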
Ins promoter up = MIN6 insulin promoter up-regulation; 190,000 compounds, 0.3% hits; MIN6 insulin promoter-GFP reporter, high-content imaging; hits give high values; AID 1625; z-score at 5 µM;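 active means z-score above 3 at 5 µM with at least 500 cells counted in the well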
p47phox inh = p47phox (human) inhibition; p47phox/p22phox peptide binding, fluorescence polarization, 2 h; 220,000 compounds, 0.53% hits; P14598; inhibition, % at 24.7 µM;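 active means inhibition above about 30%, limit read from the data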
Target sequence (P14598 whole entry, looked up): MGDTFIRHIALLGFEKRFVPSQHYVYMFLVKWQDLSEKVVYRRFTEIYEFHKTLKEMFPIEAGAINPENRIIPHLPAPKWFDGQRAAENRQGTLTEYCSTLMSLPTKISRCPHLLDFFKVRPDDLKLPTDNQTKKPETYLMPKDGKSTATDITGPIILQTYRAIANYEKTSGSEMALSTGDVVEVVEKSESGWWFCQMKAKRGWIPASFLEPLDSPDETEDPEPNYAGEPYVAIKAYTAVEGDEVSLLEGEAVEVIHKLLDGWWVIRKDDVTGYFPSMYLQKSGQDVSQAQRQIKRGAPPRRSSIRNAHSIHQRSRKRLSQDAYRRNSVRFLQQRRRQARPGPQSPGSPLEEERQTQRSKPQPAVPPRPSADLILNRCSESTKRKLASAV
DTT redox prof = compounds producing H2O2 with reducing agent – biochemical, NIH compound library profiling, artefact control for MLSCN library redox annotation, primary screen; DTT-dependent redox cycling H2O2, phenol red/HRP absorbance; 100% = 100 µM peroxide control, 0% = buffer; activation, % at 10 µM; 200,000 compounds, 0.03% hits; AID 878;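 active means activation of at least 50% relative to the plate's high and low controls in the primary single-dose screen; inactive means activation below 50%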;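 further: compound incubated with DTT at 0.8 mM final as the reducing agent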
Arbovirus anti = arbovirus infection inhibition; arbovirus infection cell-based antiviral screen; inhibition, % at 10 µM; 200,000 compounds, 0.37% hits; in the data active means inhibition above about 30%
Large screens that a line does not name were inactive.

COC(C(=O)NNC(=O)CCc1ccccc1)c1ccccc1 (centres undefined)	none
CO/N=C\CC(=O)Nc1ccc(Cl)cc1Cl	none (no result: Ins promoter up)
Cc1cccc2cc(CN(Cc3cccnc3)C(=O)c3ccccc3F)c(Cl)nc12	none
COc1ccccc1CC(=O)NC1CC(C)(C)NC(C)(C)C1	Ins promoter up 3.65
O=C(OCC(=O)N1CCN(C(=O)c2ccco2)CC1)c1cc(-c2ccc(Cl)c(Cl)c2Cl)nc2ccccc12	p47phox inh 36.8
COc1ccc(/C=C/C(=O)NC(=S)NNC(=O)c2ccco2)cc1	Efa HMGR inh 9.8
Cc1ccc(OCC(=O)NC2=NCCS2)cc1	p47phox inh 47
O=C1CC(N2CCN(Cc3ccccc3)CC2)C(=O)N1c1ccccc1 (centres undefined)	none
CC1CCN(C(=O)CNS(=O)(=O)c2ccc(Br)s2)CC1	Ins promoter up 3.4
CCOC(=O)c1c(-c2ccc(C)c(C)c2)csc1NC(=O)C1CC=CCC1C(=O)O (centres undefined)	Arbovirus anti 40.9
c1cc2c(cc1C1CCCCC1)c1c3n2CCCNC3CCC1 (centres undefined)	Autophagy mod active, Ins promoter up inconclusive
COc1cc(/C=C/C(=O)OCC(=O)Nc2ccc3c(c2)OCCO3)ccc1OCC#N	none
CC1(C)CC(=O)C2=C(C1)Nc1cc3c(cc1C2c1ccc(F)cc1)OCO3 (centres undefined)	none
Cn1cc(/C=C2\SC(=O)N(c3ccc(O)cc3)C2=O)c2ccccc21	none (no result: Efa HMGR inh, Autophagy mod, DTT redox prof, Arbovirus anti)
COc1cc2c(cc1N/C=C(\C#N)c1nc(-c3ccccc3)cs1)oc1ccccc12	Autophagy mod active (no result: Ins promoter up)
CC(C)(C)NC(=O)CN(CCc1ccccc1)C(=O)c1csnn1	none (no result: Ins promoter up)
O=C(Cn1cnc2c(nnn2Cc2ccccc2F)c1=O)NCC1CCCO1 (centres undefined)	Autophagy mod active
C#CCOCCOCCOCCNc1nc(N2CCN(C(=O)[C@H](CCCCN)n3cc(CCCC)nn3)CC2)nc(N2CCN(C(=O)[C@H](Cc3ccc(O)cc3)n3cc(CCO)nn3)CC2)n1	p47phox inh 63
CCOC(=O)c1cnc2c(-c3ccc(F)cc3)cnn2c1C(F)(F)F	Arbovirus anti 62 (no result: Ins promoter up)
Cn1cc(/C=C2\SC(=O)N(c3ccccc3)C2=O)c2ccccc21	Autophagy mod active
Nc1nc(CCl)nc(N(c2ccccc2)c2ccccc2)n1	none (no result: Efa HMGR inh, Autophagy mod, DTT redox prof, Arbovirus anti)
CC(=O)N1CCN(c2ccccc2NC(=O)COc2ccc(Br)cc2)CC1	Efa HMGR inh 12.6 (no result: Ins promoter up)
CC(C)NCc1cc(Br)ccc1OCc1ccccc1	none
Cc1cccc(C2Nc3ccccc3C(=O)N2c2ccc(F)cc2)n1 (centres undefined)	Efa HMGR inh 9.8 (no result: Ins promoter up)
O=C(OCC(=O)N1CCCC1)c1ccc(S(=O)(=O)Nc2ccccc2)cc1	none
CN1CC=C2C(C#N)=C(N)C(C#N)(C#N)C(c3ccsc3)C2C1 (centres undefined)	none (no result: Ins promoter up)
Cc1cccc(/N=C/c2sc3ccccc3c2O)n1	none (no result: Efa HMGR inh, Autophagy mod, DTT redox prof, Arbovirus anti)
N#Cc1c(C(F)(F)F)cc(-c2ccccc2)nc1SCc1nc(N)nc(N2CCOCC2)n1	Autophagy mod active (no result: Ins promoter up)
CCOc1ccc(C2C(C(=O)c3cccs3)=C(O)C(=O)N2Cc2cccnc2)cc1 (centres undefined)	Autophagy mod active
CC(C)CC(O)(CC(C)C)C(=O)NNc1ccccc1	Efa HMGR inh 15
O=C(Nc1cccc(NC(=O)c2cccs2)c1)c1ccco1	Arbovirus anti 63.5
CCn1nnc2sc3c(c2c1=O)CCC(C)C3 (centres undefined)	Ins promoter up 3.6
C#CCOCCOCCOCCNc1nc(N2CCN(C(=O)C(Cc3cc4ccccc4[nH]3)n3cc(C(N)Cc4ccc(O)cc4)nn3)CC2)nc(N2CCN(C(=O)C(Cc3cc4ccccc4[nH]3)n3cc(C(N)Cc4ccc(O)cc4)nn3)CC2)n1 (centres undefined)	p47phox inh 65
COc1ccc2[nH]c(CN3CCC(CO)(CCOc4ccccc4)CC3)c(C)c2c1	Autophagy mod active (no result: Ins promoter up)
COc1ccc(/C(C)=N/Nc2ncc(Cl)cc2Cl)c(O)c1	none
Cc1ccc(N2C(=O)C(F)(F)C2c2ccccc2)cc1 (centres undefined)	none
CC(C)C(c1nnnn1C1CCCC1)N1CCC(C(N)=O)CC1 (centres undefined)	none
CCOC(=O)N1CCC(NC(=O)c2cc(S(=O)(=O)N3CCCC3)cn2C)CC1	none
COc1ccc(-n2nnnc2-c2cccc(OC)c2)cc1	Autophagy mod active
COc1cccc(CN2CCN(C3CCN(c4cccc(C)c4C)CC3)CC2CCO)c1 (centres undefined)	none
O=C(Oc1oc(-c2ccco2)nc1C=Nc1ccc(Cl)cc1)c1ccco1	none (no result: Ins promoter up)
Cn1ncc2c(N3CCN(c4ccc(Cl)c(Cl)c4)CC3)ncnc21	none
Cc1cccc(NC(=O)CCn2cnnn2)c1	none
CCc1nnc(NC(=O)CCC(=O)N2CCN(C3CCCCC3)CC2)s1	none
O=C(NCc1ccccn1)C(C(=O)c1ccc(F)cc1)n1ccccc1=O (centres undefined)	none (no result: Ins promoter up)
CC1CCc2c(sc(NC(=O)c3ccccc3C(=O)O)c2C#N)C1 (centres undefined)	Arbovirus anti 59
CCOC(=O)CNC(=O)CN1C(=O)CC(c2ccccc2)S(=O)(=O)c2ccccc21 (centres undefined)	Efa HMGR inh 10.7
CCOC(=O)/C(C#N)=C/c1ccc(SC)cc1	Efa HMGR inh 14 (no result: Ins promoter up)
C/C=C/c1ccc(OCCCCOc2ccccc2C(C)=O)c(OC)c1	Arbovirus anti 36
Cc1nn(CC(=O)Nc2ccc3c(c2)oc2ccccc23)c(=O)c2ccccc12	p47phox inh 38.6
O=C1/C(=C/c2ccc(N3CCOCC3)o2)SC(=Nc2ccccc2)N1CCc1c[nH]c2ccccc12	Autophagy mod active (no result: Ins promoter up)
N#Cc1c2n(c3c(=S)nc[nH]c13)CCCCC2	Arbovirus anti 31
COc1ccccc1NS(=O)(=O)c1cccc(C(=O)N/N=C(\C)c2ccc3c(c2)OCCO3)c1	none
CC(Cl)C(=O)NNC(=O)CNS(=O)(=O)c1ccccc1 (centres undefined)	none
CCC(Sc1ccc2nnc(-c3cccnc3)n2n1)C(=O)OC (centres undefined)	Efa HMGR inh 9.6
CCCN(CCC)c1nc(C)cc(C(C#N)c2nc3ccccc3o2)n1 (centres undefined)	Autophagy mod active
CC(C)CNC(=O)c1c2c(nc3ccccc13)-c1ccccc1CC2	none (no result: Ins promoter up)
C/C(=N\NC(=O)c1cc(-c2ccncc2)nc2ccccc12)c1ccc(N2CCOCC2)cc1	none
Cc1ccc(C(=O)N/C(=C/c2ccccc2)C(=O)NCC2CCCO2)cc1 (centres undefined)	none
O=c1[nH]n2c(=O)c3c([nH]c2c1N=Nc1cccc(C(F)(F)F)c1)CCCC3	Arbovirus anti 36.6 (no result: Ins promoter up)
Cn1nc(OCC(=O)O)cc1C(F)(F)F	none (no result: Efa HMGR inh, Autophagy mod, DTT redox prof, Arbovirus anti)
CC(C)(C)NC(=O)/C(=C\c1ccco1)NC(=O)c1cccs1	Efa HMGR inh 11
CCOc1ccc(CN(C)CC(=O)Nc2ccc([N+](=O)[O-])cc2Cl)cc1	none
COc1ccc2c(c1)c(=O)c(C(=O)c1ccccc1)cn2Cc1ccc(C)cc1	Efa HMGR inh 14
